High-throughput results from PubChem.
BJeLR lethal: kills HRASV12-expressing BJeLR cells | BJeLR (HRASV12) viability, CellTiter-Glo ATP luminescence, 48 h | AID 1554 | inhibition, % (test concentration not listed) | actives 0.17% (n = 300,000); in the data active means inhibition above about 50%
PrPC surface inh: inhibitors of human cell surface prion protein PrPC. P04156. TR-FRET read-out. inhibition, % at 13.8 µM. actives 0.43% (n = 370,000). AID 720596; in the data active means inhibition above about 24%; further: 0% = median of the test wells and 100% = reference compound wells
RecA intein inh: Mtb RecA intein splicing inhibition | P9WHJ3 | cell-free RecA intein splicing, fluorescence | inhibition, % (no concentration beside the values) | actives 0.75% (n = 290,000) | AID 2221; in the data active means inhibition above about 30%;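 further: 0% = vehicle wells and 100% = reference inhibitor control wells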
GDH-TPI inh: inhibits GDH-TPI coupling enzymes, artifact for Mtb FBA screen; GDH-TPI coupled enzyme counterscreen, NADH absorbance; inhibition, % at 4.8 µM; actives 1.2% (n = 360,000); AID 588335; in the data active means inhibition above about 30%;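 further: 0% = DMSO wells and 100% = wells lacking the enzyme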
FBA Mtb inh: inhibits M. tuberculosis FBA enzyme. P9WQA3. purified M. tuberculosis FBA, fluorescence read-out. inhibition, % at 1 µM. actives 2.3% (n = 360,000). AID 588726; in the data active means inhibition above about 27%;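 further: 0% = vehicle and 100% = reference inhibitor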
PrPC TRFRET cf: confirmation of inhibitors of cell surface human prion protein. shares compounds with PrPC surface inh. cell surface PrPC level, TR-FRET. inhibition, % at 13.8 µM. actives 65% (n = 1,500); in the data active means inhibition above about 25%
LD9 tox: LD9 cell cytotoxicity, PrPc inhibitor counter-screen. shares compounds with PrPC surface inh. LD9 cells cytotoxicity, luminescence viability. inhibition, % at 13.8 µM. actives 29% (n = 1,500). AID 743201; in the data active means inhibition above about 9.5%
Starred values were filed as active, the others as inactive; x = not tested or not shown; ! = a repeat was not active. Compounds with a hit are over-represented: about 4.2% of the library has one in this group of screens.

SMILES	BJeLR lethal	PrPC surface inh	RecA intein inh	GDH-TPI inh	FBA Mtb inh	PrPC TRFRET cf	LD9 tox
S=c1[nH]nc(-c2cccc(Br)c2)o1	-5.1	25.0*	0.1	8.0	19.6	36.1*	-3.4
COc1ccc2c(c1)[C@@]1(OCCC=C[C@H]1C)C(=O)N2Cc1ccc(Br)cc1	x	4.2	x	x	x	x	x
O=C(OCc1ccccc1)N1CCC2CC1c1ccc(N3CCN(Cc4ccccc4)CC3)cc12 (stereo unspecified)	x	7.9	x	x	x	x	x
O=S(=O)(c1ccccc1)N1N=C(c2cccs2)CC1c1ccc(Br)cc1 (stereo unspecified)	-16.3	-0.1	-1.5	8.1	9.2	x	x
Cc1sc2ncnc(SCC(=O)Nc3ncccc3O)c2c1C	x	27.1*	x	5.4	-1.2	31.9*	3.4
C=CCN1C(=O)[C@H](CC(=O)NCc2ccccc2)[C@@]2(C(=O)OCC)CCCC=C12	x	-1.3	x	x	x	x	x
Cc1cc2ccccc2n1CCNC(=O)Cc1ccccc1	5.0	27.4*	-3.2	4.0	3.1	13.5	-3.5
O=C(N[C@H](C(=O)N1CCC[C@H]1C(=O)NCc1ccccc1)C1CCCCC1)c1ccccc1	x	-1.4	x	x	x	x	x
CCCCCCCCN1C(=O)[C@@H](CC(=O)N2CCOCC2)C[C@@]2(C(=O)OC)C1=C[C@H](C1CCCC1)O[C@@H]2C	x	6.3	x	x	x	x	x
C#CCN(C)S(=O)(=O)c1ccc(N2CCCC2)cc1Br	x	-0.2	x	x	x	x	x
O=C(Nc1ccc(Cl)c(Cl)c1)C1CCN(c2nnc(-n3cccc3)s2)CC1	x	-1.5	x	x	x	x	x
CC1CCC(NC(=O)c2cc3c(s2)CCCC3)CC1 (stereo unspecified)	0.9	49.9*	0.0	-1.8	3.5	63.5*	1.6
Cc1ccc(NC(=O)CSc2cn[nH]n2)cc1	5.1	10.3	-0.4	-2.2	2.1	x	x
CCCCCN1C(=O)c2cc(OC)ccc2[C@@]2(C(=O)OCC)Cc3cc(Cl)ccc3[C@@H]12	x	33.4*	x	x	x	46.6*	98.8*
O=C(CSc1ccc2ccccc2c1Br)Nc1cccc(S(=O)(=O)NC2=NCCCCC2)c1	2.5	39.3*	7.3	-1.8	0.7	47.6*	-0.1
Cc1cc2ccccc2n1CCNC(=O)C(C)Oc1ccccc1 (stereo unspecified)	10.1	40.6*	5.3	3.4	-0.1	30.5*	-3.7
C#CCNC(=O)C[C@H]1C[C@@]2(C(=O)OC)C(=C[C@H](COCc3ccccc3)O[C@@H]2C)N(Cc2ccc(Cl)cc2Cl)C1=O	x	-3.3	x	x	x	x	x
COc1cccc2sc3ccc(C#Cc4ccc(N)cc4)cc3c(=O)c12	-1.0	20.1	7.6	18.7	1.3	x	x
CN(C)c1ccc(CC(=O)N2CCCC(c3cc(C(=O)Nc4ccc(F)c(Cl)c4)no3)C2)cc1 (stereo unspecified)	x	26.6*	x	4.9	-0.8	19.2	9.1
CC(=O)Nc1ccc(S(=O)(=O)NCc2ccc3c(c2)cc(C)n3C)cc1	3.9	34.5*	2.6	12.6	0.3	11.3	3.4
CCCN1C(=O)/C(=C/c2ccc3c(c2)OCO3)NC1=S	2.1	0.5	x	11.8	1.5	x	x
O=C(Nc1cc(S(=O)(=O)N2CCOCC2)ccc1N1CCCC1)c1cc2c(s1)CCCC2	x	52.1*	x	x	x	74.7*	-5.1
O=C(OC12CCCN(C1)/C(=C/c1ccc(Cl)cc1)C2)c1ccco1 (stereo unspecified)	x	-4.0	x	x	x	x	x
O=[N+]([O-])c1ccc(N2CCN(CC3CCCCC3)CC2)cc1	-5.6	50.7*	-0.5	7.7	-0.2	-6.2	4.8
Nc1[nH]c(C(=O)c2ccccc2)c(-c2ccccc2[N+](=O)[O-])c1C(=O)NCCc1c[nH]c2ccccc12	x	-10.0	x	x	x	x	x
CC(C)[C@H](N)C(=O)N1CCC[C@@H]1C(=O)N1CCC2CCN(S(=O)(=O)c3ccccc3)CC21 (stereo partly specified)	x	-2.4	x	x	x	x	x
Cc1cc2cc(CNC(=O)C3CCCC3)ccc2n1C	1.4	44.3*	12.5	6.6	-0.1	4.7	-2.9
O=C(c1ccc(F)cc1Cl)N1CCC(Oc2cccnc2)CC1	x	7.3	x	x	x	x	x
CCOC(=O)Cc1csc(NC(=O)c2cc3c(s2)CCCC3)n1	9.4	29.9*	1.8	30.9*	-1.1	24.6*	-5.5
